Measurements reported in PubChem BioAssay (NCATS).
Several values for one entry are separate records, joined by “and”; a condition that tells them apart may be missing. Equal values may be shown once. Results filed as inconclusive are left out. Where a call stands in place of a potency, no number is given. Unmarked numbers belong to inactive results. Activity calls are given as the source filed them. Calls follow the shape of the dose curve; as a rule, active = well fitted inhibition curve with a large enough effect; inconclusive = small, poorly fitted or top-dose-only effect; inactive = flat fitted curve, though single readings scatter.

What was measured:
HB3 = assay: qHTS profiling for inhibitors of Plasmodium falciparum proliferation (AID 504749); conditions: P. falciparum in erythrocytes, SYBR Green DNA, 72 h; series mostly up to 28.7 µM
Summary of the method: (§1)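 Three-day growth assay of blood-stage parasites in erythrocytes (0.3% parasitemia, 2.5% hematocrit) at 37 C, 5% CO2, quantified by SYBR Green DNA staining after overnight detergent lysis.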

ICS = assay: as above; conditions: P. falciparum in erythrocytes, SYBR Green DNA, 72 h; series mostly up to 28.7 µM
Summary of the method: as §1

JCK = assay: as above; conditions: P. falciparum in erythrocytes, SYBR Green DNA, 72 h; series mostly up to 28.7 µM
Summary of the method: as §1

N140 = assay: as above; conditions: P. falciparum in erythrocytes, SYBR Green DNA, 72 h; series mostly up to 28.7 µM
Summary of the method: as §1

P93_24 = assay: as above; conditions: P. falciparum in erythrocytes, SYBR Green DNA, 72 h; series mostly up to 28.7 µM
Summary of the method: as §1

P94_40 = assay: as above; conditions: P. falciparum in erythrocytes, SYBR Green DNA, 72 h; series mostly up to 28.7 µM
Summary of the method: as §1

PAD = assay: as above; conditions: P. falciparum in erythrocytes, SYBR Green DNA, 72 h; series mostly up to 28.7 µM
Summary of the method: as §1

PC15 = assay: as above; conditions: P. falciparum in erythrocytes, SYBR Green DNA, 72 h; series mostly up to 28.7 µM
Summary of the method: as §1

PC26 = assay: as above; conditions: P. falciparum in erythrocytes, SYBR Green DNA, 72 h; series mostly up to 28.7 µM
Summary of the method: as §1

PC49 = assay: as above; conditions: P. falciparum in erythrocytes, SYBR Green DNA, 72 h; series mostly up to 28.7 µM
Summary of the method: as §1

SC27B = assay: as above; conditions: P. falciparum in erythrocytes, SYBR Green DNA, 72 h; series mostly up to 28.7 µM
Summary of the method: as §1

TAB109 = assay: as above; conditions: P. falciparum in erythrocytes, SYBR Green DNA, 72 h; series mostly up to 28.7 µM
Summary of the method: as §1

TAB113 = assay: as above; conditions: P. falciparum in erythrocytes, SYBR Green DNA, 72 h; series mostly up to 28.7 µM
Summary of the method: as §1

TAB165 = assay: as above; conditions: P. falciparum in erythrocytes, SYBR Green DNA, 72 h; series mostly up to 28.7 µM
Summary of the method: as §1

W2 = assay: as above; conditions: P. falciparum in erythrocytes, SYBR Green DNA, 72 h; series mostly up to 28.7 µM
Summary of the method: as §1

CRL-7250 = normal cell line; assay: Cytotoxic Profiling of Annotated Libraries Using Quantitative High-Throughput Screening (AID 1296008); conditions: Five cell lines viability, CellTiter-Glo ATP luminescence, 48-72 h; max response: hits give low values
Summary of the method: (§2)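 Cytotoxicity was measured as CellTiter-Glo ATP luminescence, read after 10 min at room temperature. Compound treatment of the cells lasted 48 or 72 hr at 37 degrees Celsius in a qHTS format.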

HEK293 = assay: as above; conditions: Five cell lines viability, CellTiter-Glo ATP luminescence, 48-72 h; max response: hits give low values
Summary of the method: as §2

HaCat = assay: as above; conditions: Five cell lines viability, CellTiter-Glo ATP luminescence, 48-72 h; max response: hits give low values
Summary of the method: as §2

KB-3-1 = assay: as above; conditions: Five cell lines viability, CellTiter-Glo ATP luminescence, 48-72 h; max response: hits give low values
Summary of the method: as §2

NIH3T3 = assay: as above; conditions: Five cell lines viability, CellTiter-Glo ATP luminescence, 48-72 h; max response: hits give low values
Summary of the method: as §2
Also: nearly all actives have a fitted effect of over 60% in size.
Potency is read from the fitted curve at half-maximal effect.

With `CS(=O)(=O)CCNCc1ccc(-c2ccc3ncnc(Nc4ccc(OCc5cccc(F)c5)c(Cl)c4)c3c2)o1` the Potency (HB3) was “inactive”, the Potency (ICS) was “inactive” and the Potency (JCK) was “inactive”. For the same compound, the Potency (N140) was “inactive”, the Potency (P93_24) was “inactive” and the Potency (P94_40) was “inactive”. The Potency (PAD) was “inactive”, the Potency (PC15) was “inactive” and the Potency (PC26) was “inactive”. The Potency (PC49) was “inactive”, the Potency (SC27B) was “inactive” and the Potency (TAB109) was “inactive”. For the same compound, the Potency (TAB113) was “inactive”, the Potency (TAB165) was “inactive” and the Potency (W2) was “inactive”. The outcome (CRL-7250) was “inactive”, the Potency (HEK293) was 4.18 µM (active) and 6.68 µM (active) and 9.2 µM (active) and the Potency (HaCat) was 46.9 nM (active) and 266 nM (active). It also gave a max response (KB-3-1) of 0.0192% and a max response (NIH3T3) of -52.4%.
`COc1cc2nc(N(C)CCCNC(=O)C3CCCO3)nc(N)c2cc1OC` (centres undefined) was tested, and the max response (CRL-7250) was -3.88%, the max response (HEK293) was 0.95% and the max response (HaCat) was -0.905% and -4.65%. For the same compound, the outcome (NIH3T3) was “inactive”.
In the case of `CCOC(=O)C(C)(C)Oc1ccc(Cl)cc1`, the Potency (HB3) is reported as “inactive”, the Potency (ICS) is reported as “inactive” and the Potency (JCK) is reported as “inactive”. For the same compound, the Potency (N140) was “inactive”, the Potency (P93_24) was “inactive” and the Potency (P94_40) was “inactive”. The Potency (PAD) was “inactive”, the Potency (PC15) was “inactive” and the Potency (PC26) was “inactive”. The Potency (PC49) was “inactive”, the Potency (SC27B) was “inactive” and the Potency (TAB109) was “inactive”. The Potency (TAB113) was “inactive”, the Potency (TAB165) was “inactive” and the Potency (W2) was “inactive”. For the same compound, the max response (CRL-7250) was 2.19% and -5.27%, the max response (HEK293) was 4.89% and the outcome (HEK293) was “inactive”. The outcome (HaCat) was “inactive” and the outcome (NIH3T3) was “inactive”.
With `CN1CCN(C2=Nc3cc(Cl)ccc3Nc3ccccc32)CC1` the max response (CRL-7250) was -7.49% and -17.9%, the Potency (HEK293) was 13.3 µM (active) and the max response (HaCat) was 2.26%. The max response (KB-3-1) was 6.37% and the outcome (NIH3T3) was “inactive”.
In the case of `Cc1cn([C@H]2C=C[C@@H](CO)O2)c(=O)[nH]c1=O`, the Potency (HB3) is reported as “inactive”, the Potency (ICS) is reported as “inactive” and the Potency (JCK) is reported as “inactive”. For the same compound, the Potency (N140) was “inactive”, the Potency (P93_24) was “inactive” and the Potency (P94_40) was “inactive”. The Potency (PAD) was “inactive”, the Potency (PC15) was “inactive” and the Potency (PC26) was “inactive”. The Potency (PC49) was “inactive”, the Potency (SC27B) was “inactive” and the Potency (TAB109) was “inactive”. The Potency (TAB113) was “inactive”, the Potency (TAB165) was “inactive” and the Potency (W2) was “inactive”. For the same compound, the max response (CRL-7250) was -12.9% and -2.54%, the max response (HEK293) was -0.556% and 1.63% and the max response (HaCat) was 4.4% and -10.3%. The outcome (KB-3-1) was “inactive” and the max response (NIH3T3) was 1.04% and -9.57%.
For `O=C1Cc2cc(CCN3CCN(c4nsc5ccccc45)CC3)c(Cl)cc2N1`, the max response (CRL-7250) was -1.82% and -0.528%, the Potency (HEK293) was 16.8 µM (active) and the max response (HaCat) was -2.23% and 4.15%. The outcome (HaCat) was “inactive”, the max response (KB-3-1) was 2.45% [middle of 4 runs] and the max response (NIH3T3) was -14.8% and 4.36%. For the same compound, the outcome (NIH3T3) was “inactive”.
`CN(CCOc1ccc(NS(C)(=O)=O)cc1)CCc1ccc(NS(C)(=O)=O)cc1` was tested, and the Potency (HB3) was “inactive”, the Potency (ICS) was “inactive” and the Potency (JCK) was “inactive”. The Potency (N140) was “inactive”, the Potency (P94_40) was “inactive” and the Potency (PAD) was “inactive”. For the same compound, the Potency (PC15) was “inactive”, the Potency (PC26) was “inactive” and the Potency (PC49) was “inactive”. The Potency (SC27B) was “inactive”, the Potency (TAB109) was “inactive” and the Potency (TAB113) was “inactive”. For the same compound, the Potency (TAB165) was “inactive”, the Potency (W2) was “inactive” and the outcome (CRL-7250) was “inactive”. For the same compound, the outcome (HEK293) was “inactive”, the max response (HaCat) was 2.47% and the outcome (HaCat) was “inactive”. For the same compound, the max response (KB-3-1) was -3.43% and the outcome (NIH3T3) was “inactive”.
With `CS(=O)(=O)Nc1ccc([N+](=O)[O-])cc1Oc1ccccc1` the Potency (HB3) was “inactive”, the Potency (ICS) was “inactive” and the Potency (JCK) was “inactive”. The Potency (N140) was “inactive”, the Potency (P93_24) was “inactive” and the Potency (P94_40) was “inactive”. For the same compound, the Potency (PAD) was “inactive”, the Potency (PC15) was “inactive” and the Potency (PC26) was “inactive”. For the same compound, the Potency (PC49) was “inactive”, the Potency (SC27B) was “inactive” and the Potency (TAB109) was “inactive”. The Potency (TAB113) was “inactive”, the Potency (TAB165) was “inactive” and the Potency (W2) was “inactive”. For the same compound, the max response (CRL-7250) was -4.36% and 1.83%, the max response (HEK293) was -3.19% and the max response (HaCat) was 1.46%. For the same compound, the max response (NIH3T3) was 4.35% and -5.34%.
`CN(Cc1cnc2nc(N)nc(N)c2n1)c1ccc(C(=O)N[C@@H](CCC(=O)O)C(=O)O)cc1` was tested, and the Potency (HB3) was 0.141 µM (active), the Potency (ICS) was 0.112 µM (active) and the Potency (N140) was “inactive”. The Potency (P94_40) was 0.178 µM (active), the Potency (PC15) was 0.224 µM (active) and the Potency (PC26) was “inactive”. The Potency (PC49) was 0.178 µM (active), the Potency (SC27B) was 0.178 µM (active) and the Potency (TAB109) was “inactive”. For the same compound, the Potency (TAB165) was “inactive”, the Potency (CRL-7250) was 119 nM (active) and the Potency (HEK293) was 29.9 nM (active) and 33.2 nM (active). The Potency (HaCat) was 418 nM (active), the Potency (KB-3-1) was 37.2 nM (active) and the Potency (NIH3T3) was 266 nM (active) and 332 nM (active).
In the case of `COC(=O)Nc1nc2ccc(C(=O)c3cccs3)cc2[nH]1`, the Potency (HB3) is reported as “inactive”, the Potency (ICS) is reported as “inactive” and the Potency (JCK) is reported as “inactive”. For the same compound, the Potency (N140) was “inactive”, the Potency (P93_24) was “inactive” and the Potency (P94_40) was “inactive”. For the same compound, the Potency (PAD) was “inactive”, the Potency (PC15) was “inactive” and the Potency (PC26) was “inactive”. The Potency (PC49) was “inactive”, the Potency (SC27B) was “inactive” and the Potency (TAB109) was “inactive”. For the same compound, the Potency (TAB113) was “inactive”, the Potency (TAB165) was “inactive” and the Potency (CRL-7250) was 46.9 nM (active) and 188 nM (active). For the same compound, the Potency (HEK293) was 0.0944 µM (active), the max response (HaCat) was 3.37% and -11.6% and the Potency (KB-3-1) was 16.6 nM (active) and 231 nM (active). For the same compound, the Potency (NIH3T3) was 168 nM (active).
